Measurements taken from PubChem BioAssay (Tox21).
Inconclusive results are not listed. Values without a mark were called inactive. Activity calls are given as the source filed them. The call rests on the fitted dose curve; in most records, active means well fitted cell-killing curve with a large enough effect in the repeat runs; inconclusive means weak or mixed curves, or effect the other way; inactive means flat fitted curve, though single readings scatter.

experiment: qHTS assay to identify small molecule agonists of the estrogen receptor beta (ER-beta) signaling pathway - cell viability counter screen (AID 1259380); settings: ER-beta-bla HEK293T viability, CellTiter-Glo luminescence, 16 h; series mostly up to 92.4 µM; activity change, negative = cytotoxicity: at the top concentration; further: nearly all actives have a fitted effect of over 30% in size
Source text: National Center for Advancing Translational Sciences [NCATS]
NIH Chemical Genomics Center [NCGC]
U.S. Environmental Protection Agency [EPA]
National Institutes of Environmental Health Sciences [NIEHS]
National Toxicology Program [NTP]
U.S. Food and Drug Administration [FDA]
Estrogen receptor (ER), a nuclear hormone receptor, plays an important role in development, metabolic homeostasis and reproduction. Two subtypes of ER, ER-alpha and ER-beta, have similar expression patterns with some uniqueness in both types. Endocrine disrupting chemicals (EDCs) and their interactions with steroid hormone receptors like ER causes disruption of normal endocrine function. To identify the compounds that activate ER signaling, an ER beta-UAS-bla GripTite cell line (Life Technologies, Madison, WI, USA) containing a beta-lactamase reporter gene under the control of an UAS response element was used to screen Tox21 10K compound library. The cytotoxicity of the Tox21 compound library against the ER-beta-bla cell line was tested in parallel by measuring the cell viability using CellTiter-Glo assay in the same wells.
Tox21 Assay Protocol Summary:
ER-beta-UAS-bla HEK293T cells were dispensed at 2,000 cells/5 uL of assay medium containing 2% charcoal stripped FBS per well into black wall/clear-bottom 1536-well plates using a Multidrop Combi (ThermoFisher Scientific, Waltham, MA) dispenser. After the assay plates were incubated at a 37C and 5% CO2 for 6 hr, 23 nL of compounds dissolved in DMSO, positive controls or DMSO only was transferred to the assay plate by a Pintool station (Kalypsys, San Diego, CA). The plates were incubated at 37C and 5% CO2 for 16 hr. Then 1 uL of LiveBLAzerTM B/G FRET substrate was added using a BioRAPTR FRD (Flying Reagent Dispenser, Aurora Discovery, San Diego, CA) and then the plates were incubated at room temperature for 2 hours, and fluorescence intensity was measured by an Envision plate reader (PerkinElmer, Shelton, CT). For cell viability readout that measures cytotoxicity, 4 uL/well of CellTiter-Glo reagent was added into the assay plates using a FRD. After 30 min incubation at room temperature, the luminescence intensity in the plates was measured using a ViewLux (PerkinElmer) plate reader.
On the % scale 0 is the no-effect control and ±100 the full control effect; potency means the concentration at half of the fitted maximal effect.

Row | SMILES | activity change, negative = cytotoxicity | Potency
1 | CC(=O)OCC(=O)[C@@]1(O)CC[C@H]2[C@@H]3CCC4=CC(=O)C=C[C@]4(C)[C@H]3[C@@H](O)C[C@@]21C | 0.321% [at 42.5 µM] | –
2 | C=COCCCCO | -0.861% | –
3 | COc1cc(S(N)(=O)=O)cc(C(=O)O)c1OC | 5.35% [at 42.5 µM] | –
4 | O=P(O)(O)C(O)(Cc1cccnc1)P(=O)(O)O | 0.411% [at 42.5 µM] | –
5 | COc1cc(OC)cc(OC)c1 | 0.11% [at 42.5 µM] | –
6 | CC(C)C[P+](C)(CC(C)C)CC(C)C | -5.82% | –
7 | CCCCOCCCC | 7.24% | –
8 | COC(=O)c1ccc(C(=O)O)cc1 | 1.04% | –
9 | CC[C@@]1(c2ccccc2)NC(=O)N(C)C1=O | 2.19% [at 42.5 µM] | –
10 | Cc1ccc(OC(=O)CC(C)C)cc1 | 3.09% | –
11 | CCOC(=O)[C@H](CCc1ccccc1)N[C@H]1CS[C@H](c2cccs2)CN(CC(=O)O)C1=O | 0.557% [at 42.5 µM] | –
12 | O=C1c2ccccc2C(=O)N1CO | 11.9% | –
13 | C=CCn1cc[n+](C)c1 | 0.197% | –
14 | c1cc2ccc3ccc4ccc5cccc6c(c1)c2c3c4c56 | 0.89% [at 3.32 µM] | –
15 | CC(=O)c1c(C)cc(C(C)(C)C)cc1C | -3.28% | –
16 | CC(C)(C)OC=O | 0.791% | –
17 | CC(C)(C)C(=O)CC(=O)C(C)(C)C | 1.87% | –
18 | CCOC(=O)CN1CCCC1=O | 5.66% [at 42.5 µM] | –
19 | COCCCOc1cc(C[C@@H](C[C@H](N)[C@@H](O)C[C@H](C(=O)NCC(C)(C)C(N)=O)C(C)C)C(C)C)ccc1OC | 7.35% [at 42.5 µM] | –
20 | CNCCc1ccccn1 | 11.7% [at 42.5 µM] | –

Row | SMILES | activity change, negative = cytotoxicity | Potency
21 | CCCCC(CC)COC(=O)CC#N (stereo not given) | -1.33% | –
22 | CCCCCCCCCCCC(C)=O | 2.58% | –
23 | CCc1ncc(C)[nH]1 | 1.18% | –
24 | CCCCNCC | 1.06% | –
25 | CC(C)OC(=O)C(C(=O)OC(C)C)=C1SC=CS1 | – | 18.8 µM (active)
26 | CC(C)(C)c1ccc(C(=O)CCCCl)cc1 | -0.404% [at 42.5 µM] | –
27 | CCCCN=C(N)N=C(N)N | 3.38% [at 42.5 µM] | –
28 | COCc1nnc(-c2ccc[n+]([O-])c2)n1-c1c(Cl)c(Cl)cc2[nH]c(=O)c(=O)[nH]c12 | 8.62% | –
29 | CC(C)(C)C(=O)CCc1ccc(Cl)cc1 | 2.4% | –
30 | CC1=C(O)C(=O)CO1 | 1.14% | –
31 | O=C(O)Cc1ccccc1Oc1ccc(Cl)cc1Cl | 4.14% [at 42.5 µM] | –
32 | Cc1ccccc1C#N | 6.74% | –
33 | Cc1ccc(Br)cc1 | 8.52% | –
34 | N[C@H]1C(O)O[C@H](CO)[C@@H](O)[C@@H]1O (stereo not given in full) | 0.688% [at 42.5 µM] | –
35 | CCOc1ccccc1OCCN[C@H](C)Cc1ccc(OC)c(S(N)(=O)=O)c1 | -1.87% [at 42.5 µM] | –
36 | CCN(CC)CC | -14.7% | –
37 | C=CCN(CC=C)CC=C | 2.25% | –
38 | CCCCCCCCCCCBr | -1.51% [at 42.5 µM] | –
39 | Clc1cc(Cl)c(Cl)c(Cl)c1Cl | 0.36% | –
40 | CC(=O)/C=C/C=C1/C2CCC(C2)C1(C)C (stereo not given) | -6.86% [at 42.5 µM] | –
